According to publication PMC5540273 (PLoS ONE, 2017):

test system: RIPK5; conditions: concentration: 1 μM, replicates: in singlicate; n = 1
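Note: KINOMEscan kinase panel screen.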

| SMILES | %Inh |
| --- | --- |
| COCCOCCOc1cc2ncc3c4ccc(C#N)cc4[nH]c3c2cc1OC | 0% |
| CCn1c(-c2nonc2N)nc2c(C#CC(C)(C)O)ncc(OCCCCN)c21.O=C(O)C(F)(F)F.O=C(O)C(F)(F)F [GSK507274] | 4% |
| Cn1cc(-c2[nH]c3cc(NC(=O)[C@H](N)C4CCCCC4)cc4c3c2C=NNC4=O)cn1 | 25% |
| COc1cc(Nc2ncc3c(C)nc(-c4cc5ccccc5[nH]4)n3n2)cc(OC)c1OC [GW869516] | 0% |
| COc1ccc(Nc2nccc(NCCNC(=O)c3cc4ccccc4s3)n2)cc1 [GSK1379896] | 7% |
| Cl.Cl.NCC(C(=O)Nc1cc(Br)c(-c2ccnc3[nH]ccc23)s1)c1ccccc1 (stereo not shown) [GSK1269851] | 0% |
| Cc1ccc(C)c(NC(=O)NC2CCN(c3ccnc(Nc4ccc(F)cc4)n3)C2)c1 (stereo not shown) [GSK1379720] | 0% |
| CN1CCN(CCCNc2nccc(-c3c(-c4ccc(F)cc4)nn4cc(C(F)(F)F)ccc34)n2)CC1 [GW621581] | 0% |
| O=C(Nc1cccc(-c2nn3ccccc3c2-c2ccnc(Nc3cccc(F)c3)n2)c1)c1c(F)ccc(F)c1Cl [GSK357952] | 0% |
| Nc1ncc(-c2cccnc2)c2scc(-c3ccc4c(c3)CCN4C(=O)Cc3ccccc3)c12 [GSK683281] | 20% |
| Cc1cccc(Nc2nc(N[C@H]3CCNC3)ncc2C(N)=O)c1.Cl [GSK2197149] | 1% |
| Cc1ccc(C(=O)N2CC[C@@H](O)C2)cc1-n1c(C)cc(OCc2ccc(F)cc2F)c(Br)c1=O | 0% |
| Cl.c1ccc(-c2ccc3c(Nc4ccc5[nH]ccc5c4)ccnc3c2)nc1 [GW440138] | 0% |
| Cl.NC(=O)c1cccc(Nc2nccc(Nc3ccc(Oc4c(Cl)cccc4Cl)c(Cl)c3)n2)c1 [GW659009] | 10% |
| CSc1cccc2c(-c3ccncn3)c(-c3ccc(F)cc3)nn12 [GW514786] | 19% |
| Cl.Cl.NCC(NCc1ccc(-c2ccnc3[nH]ccc23)s1)c1ccccc1 (stereo not shown) [GSK1321565] | 0% |
| COC(=O)Nc1nc2ccc(Oc3ccc(NC(=O)Nc4cc(C(F)(F)F)ccc4F)cc3)cc2n1C.Cl [GW692089] | 0% |
| O=C(Nc1n[nH]c2cc(-c3ccoc3)ccc12)C1CC1 [SB-738481] | 3% |
| Fc1ccc(-c2ncn(C3CCNCC3)c2-c2ccnc(Oc3ccc(-c4ccccc4)cc3)n2)cc1 [SB-245391] | 33% |

| SMILES | %Inh |
| --- | --- |
| Cn1cc(-c2ccc3c(c2)CCN3C(=O)Cc2cccc(Cl)c2)c2c(N)ncnc21 [GSK2606590] | 58% |
| Cc1ccc(S(=O)(=O)Nc2ccc(Nc3nccc(Nc4cccc5[nH]ncc45)n3)cc2)cc1 [GSK581271] | 0% |
| O=C(O)C(F)(F)F.O=C(O)C(F)(F)F.O=c1[nH]ccc2nc(N[C@@H]3CCCNC3)nc(Nc3ccc(S(=O)(=O)N4CCOCC4)cc3)c12 [GSK2177277] | 98.3% |
| C[C@@H](Oc1cc(-n2cnc3cc(-c4ccnc(NCCS(C)(=O)=O)c4)ccc32)sc1C(N)=O)c1ccccc1Cl [GSK907232] | 5% |
| c1ccc(-c2cnc3nccnn23)cc1 [AH20685] | 0% |
| CCCCc1nn2ncccc2c1-c1ccnc(Nc2ccc(N3CCN(C)CC3)cc2)n1 [GW684941] | 56% |
| Cc1occc1-c1ncc(OC[C@@H](N)Cc2c[nH]c3ccccc23)cc1-c1ccc2[nH]nc(C)c2c1.O=C(O)C(F)(F)F [GSK682037] | 0% |
| Oc1cc(Nc2ccnc3cc(I)ccc23)ccc1F [GW552771] | 0% |
| Cc1ccc(C(=O)Nc2ccc(Nc3ccnc4cc(-c5nccs5)ccc34)cc2O)cc1.Cl [GW494702] | 0% |
| c1ccc(-c2n[nH]cc2Nc2ccnc3ccccc23)nc1 [GW694077] | 85% |
| C[C@@H]1CC[C@@H](C(=O)Nc2ccccc2)CN1c1cc(-c2ccc3c(N)n[nH]c3c2)nc(N)n1 [GSK2286062] | 0% |
| CN(C)S(=O)(=O)c1cc(-c2ccc3nccc(-c4cccc(S(N)(=O)=O)c4)c3c2)cnc1N [GSK1669921] | 26% |
| CCS(=O)(=O)c1ccc(OC)c(Nc2nccc(-c3c(-c4cccc(NC(=O)c5c(F)cccc5F)c4)nn4ncccc34)n2)c1 [GSK326180] | 10% |
| COc1cccc(C2=C(Nc3ccc(Cl)c(C(=O)O)c3)C(=O)NC2=O)c1 [SB-390769] | 100% |
| COc1cccc(NC(=O)NC2CCN(c3ccnc(Nc4cc(OC)c(OC)c(OC)c4)n3)C2)c1 (stereo not shown) [GSK1379763] | 0% |
| Cn1cc(-c2ccc3c(c2)CCN3C(=O)Cc2cccc(F)c2)c2c(N)ncnc21 [GSK2603358] | 62% |
| CC(=O)N1CCN(c2ccc(Nc3nccc(-c4sc(C(C)C)nc4-c4cccc(NS(=O)(=O)c5cccc(Cl)c5)c4)n3)cn2)CC1 [GSK1660437] | 37% |
| CN(C)Cc1ccc(-c2ccc3c(Nc4ccc(Oc5ccccn5)cc4)ccnc3c2)o1 [GW567148] | 0% |
